Assay outcomes: PubChem BioAssay, National Center for Advancing Translational Sciences (NCATS)
AMA1-RON2 inh – disrupts binding of P. falciparum AMA1 to RON2; AlphaScreen AMA1-biotinylated RON2 peptide binding; Potency, µM (highest dose often 58.2 µM), inactives show at the highest dose activity change, negative = inhibition, most hits filed as inhibitors; 360,000 tested, 0.2% active; AID 720542;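 further: potency means the concentration at half of the fitted maximal effect; 0% = vehicle wells and -100% = peptide control; nearly all actives have a fitted effect of over 45% in size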
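AMA1 (3D7) with his tag at 25 nM final met compounds first, then biotinylated RON2 peptide at 25 nM; detection used donor plus acceptor beads, 10 µg/mL apiece, read by AlphaScreen after 30 min at room temperature.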
SARS PLP yeast – inhibitors of SARS-CoV papain-like protease in yeast; Potency, µM (doses to about 32.9 µM), without a hit: at the top dose activity, positive = growth rescue, usual class: activators; S. cerevisiae expressing SARS-CoV PLpro, growth rescue; 330,000 tested, 0.19% active; calls by dose curve; further: potency means the concentration at half of the fitted maximal effect; 0% is about no effect; nearly all actives have a fitted effect of over 55% in size
AmpC inh no detg – AmpC beta-lactamase inhibition without detergent; Potency, µM (top dose mostly 57.1 µM), without a hit: at the highest dose activity change, negative = inhibition, most hits filed as inhibitors; AID 485341; 330,000 tested, 0.52% active; AmpC nitrocefin hydrolysis, absorbance 480 nm, 0.0001% Triton;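 further: potency means the concentration at half of the fitted maximal effect; plate controls were no compound for no effect and no enzyme for full effect; nearly all actives have a fitted effect of over 20% in size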
Target sequence (P00811 whole entry, looked up): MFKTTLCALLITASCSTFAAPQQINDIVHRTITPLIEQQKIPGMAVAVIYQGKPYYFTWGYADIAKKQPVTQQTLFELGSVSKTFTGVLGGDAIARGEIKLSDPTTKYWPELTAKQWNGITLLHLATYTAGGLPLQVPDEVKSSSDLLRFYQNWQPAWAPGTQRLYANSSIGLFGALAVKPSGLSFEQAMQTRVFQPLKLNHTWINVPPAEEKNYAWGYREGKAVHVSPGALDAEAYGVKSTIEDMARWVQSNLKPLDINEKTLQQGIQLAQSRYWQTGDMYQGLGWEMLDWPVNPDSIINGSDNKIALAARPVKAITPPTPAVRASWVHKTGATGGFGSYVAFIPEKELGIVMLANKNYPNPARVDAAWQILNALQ
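AmpC (5.3 nM in the dispensed reagent) in 20 mM phosphate pH 7.0 with 0.01% (detergent screen) or 0.0001% Triton X-100 was preincubated with compounds for 15 min at room temperature. Nitrocefin was then added from an 800 uM solution, and hydrolysis was followed at 480 nm.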
AmpC inh detg – inhibitors of E. coli AmpC beta-lactamase with detergent | P00811 | AmpC hydrolysis of nitrocefin, absorbance 480 nm, 0.01% Triton | Potency, µM (doses to about 114 µM), for the others: at the top dose activity change, negative = inhibition, usual class: inhibitors | 370,000 tested, 0.041% active | AID 485294;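 further: potency means the concentration at half of the fitted maximal effect; 0% = no-compound wells and -100% = no-enzyme wells; nearly all actives have a fitted effect of over 25% in size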
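AmpC (5.3 nM in the dispensed reagent) in 20 mM phosphate pH 7.0 with 0.01% (detergent screen) or 0.0001% Triton X-100 was preincubated with compounds for 15 min at room temperature. Nitrocefin was then added from an 800 uM solution, and hydrolysis was followed at 480 nm.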
Cycloheximide cs – counter-screen hit for Shiga toxin inhibitors, cycloheximide | cell reporter, cycloheximide protein synthesis inhibition counterscreen | max response, % | 300,000 tested, 12% active | AID 2314; in the data active means max response mostly above about 13%, no sharp cut-off; inactive means mostly below about 14%; further: read at 38.3 µM for the half of the compounds with a filed dose; 0% is about no effect
Shiga inhibitor – Shiga toxin inhibition; Vero cells, Shiga toxin protein synthesis inhibition reporter; inhibition, % at 38.7 µM; 290,000 tested, 9.2% active; AID 2315; in the data active means inhibition mostly above about 28%, no sharp cut-off; inactive means mostly below about 43%; further: 0% is about no effect
Numbers without * were called inactive; ? = inconclusive; / = no result shown; [ ] = dose if it differs, or a comment. Shown is part of a subset that was picked to be rich in hits. Unless noted, the call rests on the fitted dose curve; in most records, active means well fitted curve in the direction sought with a large enough effect; inconclusive means small, poorly fitted or top-dose-only effect, or another doubt; inactive means no such curve, though single readings can be large; an effect the other way counts as inactive or inconclusive.

SMILES	AMA1-RON2 inh	SARS PLP yeast	AmpC inh no detg	AmpC inh detg	Cycloheximide cs	Shiga inhibitor
O=C(Cn1cnc2scc(-c3ccc(Br)cc3)c2c1=O)N1CCOCC1	-6%	1%	91%	0%	-2	-10
CC(C)(C)OC(=O)C[C@@H]1C/C=C\C[C@H](CC(=O)N[C@H](CO)Cc2ccccc2)C(=O)N2CCC[C@H]2COC1=O	15%	-3%	228%	/	/	/
CN1CCc2nc(NC(=O)COc3ccc4ccccc4c3)sc2C1	?	-8%	53%	?	6	24
CCCOC(=O)C(C)n1c(-c2ccccc2)nc2ccccc2c1=O (centres undefined)	-21%	-29%	-1%	5%	-3	-14
N/C(=N\OC(=O)C12CC3CC(CC(C3)C1)C2)c1ccncc1	11%	4%	4%	1%	7	28
O=C(OCC(=O)N1c2ccccc2Sc2ccccc21)C1CC(=O)N(Cc2ccco2)C1 (centres undefined)	-8%	-1%	128%	?	-4	10
CCCOc1ccc(OCCSc2ncccn2)cc1	-19%	-6%	-13%	2%	44*	81*
CCOC(=O)/C=C/c1ccc2oc3ccccc3c(=O)c2c1	-3%	7%	-8%	?	49*	76*
CCN(CC)c1ccc(/C=N/Nc2ccccc2)c(O)c1	-3%	-5%	-32%	4%	23*	29
Cn1cccc1C(=O)OCC(=O)NC(=O)NC1CCCCC1	4%	0%	-25%	4%	41*	63
CCCS(=O)(=O)NC(=O)C1(C)CCN(C(=O)c2oc3ccccc3c2C)C1 (centres undefined)	-7%	/	/	/	/	/
CCOc1cc(/C=N/NC(=O)c2cccnc2)ccc1O	42%	0%	-3%	3%	9	42
CN(C)c1cccc(NC(=O)C2Cc3c(-c4ccc(Cl)cc4)ccnc3O2)c1 (centres undefined)	25µM*	/	/	/	/	/
CCOC(=O)C1CCN(Cc2cc(=O)oc3cc(C)ccc23)CC1	-13%	0%	-1%	0%	8	29
CCOC(=O)c1c(NC(=O)c2cc(-c3ccc(Br)cc3)on2)sc(C(C)=O)c1C	/	/	/	19%	/	/
CC(C)c1ccc(-n2nc3ccc(N)cc3n2)cc1	-8%	-2%	-15%	8%	68*	77*
c1coc(-c2cnc3ccccc3n2)c1	-15%	/	/	/	/	/
CCc1nnc(NC(=O)c2cccc(OC)c2)s1	5%	-9%	?	-4%	42*	65*
N#Cc1c(-c2ccccc2F)cc(C2CC2)nc1SCC(=O)c1cccs1	21%	8%	-33%	2%	13*	-12
Cc1ccc(/C=C/C(=O)NCCCc2ccccc2)cc1	-5%	0%	-30%	?	19*	14
O=C(CN(C(=O)c1ccco1)c1cccc(F)c1)NCc1ccc(F)cc1	31%	12%	-2%	-6%	-2	-9
CCCCn1c(N)c(N(CC(C)C)C(=O)CC(NC(=O)c2ccccc2)c2ccccc2)c(=O)[nH]c1=O (centres undefined)	0%	-1%	-19%	-22%	/	/
CC1Cc2ccccc2N1C(=O)COC(=O)/C=C/c1ccc(F)cc1 (centres undefined)	-1%	14%	-3%	?	/	/
Cc1ccc(-c2cc(-c3ccc(C)cc3)[n+](-c3ccccc3)c(-c3ccc(C)cc3)c2)cc1	-2%	-2%	50%	1%	/	/
Cc1nn2c(-c3cccnc3)ccnc2c1-c1ccccc1	-2%	-5%	10%	-7%	25*	41*
SMILES	AMA1-RON2 inh	SARS PLP yeast	AmpC inh no detg	AmpC inh detg	Cycloheximide cs	Shiga inhibitor
COc1cccc(Nc2nc(-c3ccc4c(c3)OCCO4)cs2)c1	-5%	-9%	-39%	-9%	53*	103*
O=C(Nc1ccc2ccccc2c1)C(=O)C1C(=O)Nc2ccccc21 (centres undefined)	/	-1%	2%	-3%	32*	66*
CN(C)c1ccc(C2CC(c3ccccc3)=Nc3nc(-c4ccccc4)cn32)cc1 (centres undefined)	/	-6%	-31%	?	31*	12
Cc1ccc(OCC(=O)NC2CCCCCC2)cc1C	-7%	0%	2%	-9%	25*	42
Cc1ccc(-n2cc(CNCCN3CCOC3=O)c(-c3cccc(C)c3)n2)cc1	-1%	-1%	-8%	3%	16*	54*
Cc1cc(OCCN2CCOCC2)ccc1[N+](=O)[O-]	?	7%	-39%	?	10	17
COCCn1c(C)cc(C(=O)CSc2nc3ccccc3c(=O)[nH]2)c1C	2%	8%	-17%	-7%	53*	92*
CCC1SC(=Nc2cccc(C)c2)NC1=O (centres undefined)	1%	1%	-19%	0%	4	-7
COc1cc(S(=O)(=O)n2nc(C)cc2C)ccc1Cl	-2%	0%	-2%	?	1	-6
O=C(CSc1nnc(NC(=O)Cc2ccccc2)s1)NCC1CCCO1 (centres undefined)	1%	4%	-30%	10%	-3	-4
N#CCCN(/N=C/c1cccnc1)C1=NS(=O)(=O)c2ccccc21	-25%	-3%	-19%	3%	3	3
Cc1ccccc1N(CC(=O)NC1CCCCC1)C(=O)CNC(=O)c1cccs1	0%	0%	29%	5%	-2	-3
Cc1cccc(CC(=O)NC2CCN(C)CC2)c1	8%	0%	6%	-16%	3	/
O=C(N/N=C/c1ccc(Br)s1)c1c[nH]c2ccccc12	-1%	-25%	25µM*	-7%	46*	68*
COc1ccc(S(=O)(=O)NCCc2csc(-c3ccc(F)cc3)n2)cc1F	/	/	/	8%	/	/
CCCc1ccc(C(O)c2ncc(-c3ccc(C)cc3)[nH]2)cc1 (centres undefined)	-2%	/	/	/	/	/
Cc1ccc(Nc2ncc3c(n2)CC(C)CC3=O)c(C)c1 (centres undefined)	11%	0%	-4%	-2%	39*	97*
CC(C)C(=O)N1CCN(c2nc(-c3ccc(Cl)cc3)cs2)CC1	-8%	0%	19%	-1%	-2	32
CCCCc1ccc(NC2=NCCCS2)cc1	4%	-1%	-19%	2%	30*	42*
Cc1cccc(/C=c2\s/c(=C\C(=O)C(C)(C)C)[nH]c2=O)c1	-8%	-23%	-43%	-2%	23*	41
OC[C@@H]1CN(Cc2ccc(F)cc2)C[C@H](n2cnc3c(N4CCOCC4)ncnc32)O1	54%	/	/	/	/	/
N#Cc1c(/N=C/c2ccc(Br)s2)sc2c1CCC2	6%	-20%	-14%	-14%	25	15*
Cc1cc(C)cc(NC(=O)CCc2c(C)nn(-c3ccc(N4CCCC4)nn3)c2C)c1	/	/	/	4%	/	/
CC(=O)c1cccc(NC(=S)N2CCc3ccccc32)c1	53%	2%	-35%	13%	63*	157*
